The text below walks through data of PubChem BioAssay (Tox21).

Inconclusive results are not listed. Where a call stands in place of a potency, no number is given. Calls of active or inactive are those of the source. The call rests on the fitted dose curve; in most records, active means well fitted cell-killing curve with a large enough effect in the repeat runs; inconclusive means weak or mixed curves, or effect the other way; inactive means no such curve, though single readings can be large or run the other way.
Potency means the concentration at half of the fitted maximal effect.

The experiment can be described thus: qHTS assay to identify small molecule agonists of the vitamin D receptor (VDR) signaling pathway - cell viability counter screen (AID 743224). Further: nearly all actives have a fitted effect of over 50% in size. The following applies: VDR-bla HEK293T viability, CellTiter-Glo luminescence, 16 h; series mostly up to 62.6 µM. An excerpt: U.S. Tox21 Program National Center for Advancing Translational Sciences [NCATS] NIH Chemical Genomics Center [NCGC] U.S. Environmental Protection Agency [EPA] National Institutes of Environmental Health Sciences [NIEHS] National Toxicology Program [NTP] U.S. Food and Drug Administration [FDA] Tox21 Assay Overview: The vitamin D receptor (VDR), a member of nuclear hormone receptor superfamily, plays a critical role in calcium homeostasis and bone metabolism. It is also involved in cell differentiation and growth, and thrombogenicity. […] The cytotoxicity of the Tox21 compound library against the VDR-bla cell line was tested in parallel by measuring the cell viability using CellTiter-Glo assay (Promega, Madison, WI) in the same wells.
Tox21 Assay Protocol Summary: VDR-bla cells were dispensed at 2,000 cells/6 uL/well into black wall/clear-bottom 1536-well plates using a Multidrop Combi (Thermo Fisher Scientific, Waltham, MA) dispenser. After the assay plates were incubated at a 37C and 5% CO2 for 4 h, 23 nL of compounds dissolved in DMSO, positive controls or DMSO only was transferred to the assay plate by a Pintool station (Kalypsys, San Diego, CA). The plates were incubated at 37C and 5% CO2 for 16 h. After 1 uL of LiveBLAzerTM B/G FRET substrate was added using a Bioraptr Flying Reagent Dispenser (FRD) workstation (Beckman Coulter, Indianapolis, IN, USA), the plates were incubated at room temperature for 2 h, and fluorescence intensity was measured by an Envision plate reader (PerkinElmer, Shelton, CT). For cell viability readout that measures cytotoxicity, 3 ul/well of CellTiter-Glo reagent was added into the assay plates using a FRD. After 30 min incubation at room temperature, the luminescence intensity in the plates was measured using a ViewLux (PerkinElmer) plate reader.
Take `CC(C)(C)S`: the Potency entry was “inactive”. Regarding `CCCCCCCCCCCSCC(=O)O`, the Potency result is “inactive”.

Regarding `CCOC(=O)N1CCC(Nc2ccc(Cl)cc2N)CC1`, the Potency result was “inactive”. Still for that read-out and setting: the result for `CNc1c2c(nn1C)CCCC2` reads “inactive”. On to `CCCCC(CC)COS(=O)(=O)O` (stereo not given), for which the Potency result is “inactive”. Turning to `Nc1ccc(F)cc1`, the Potency entry is “inactive”. The same measure, in the same setting: then `CC(C)COC(=O)COc1cc(Cl)c(Cl)cc1Cl`, with “inactive”; and `O=S(=O)(O)CO`, with “inactive”.

As for `CC1=CC[C@@H]2C[C@H]1C2(C)C`, the activity change, negative = cytotoxicity was 3.15% [at 13.2 µM] (inactive). Turning to `CCN(CC)CCNC(=O)c1cc(Cl)c(N)cc1OC`, the Potency result was “inactive”.

For `CCCCCCC(CO)CCCC` (stereo not given), the Potency entry was “inactive”. On the same count and under the same terms, then `Cc1ccc(Cl)cc1N`, with “inactive”; and `O=c1[nH][nH]c(=O)c2cc([N+](=O)[O-])ccc12`, with “inactive”; and `CC(=O)NCCO`, with “inactive”. The same measure, in the same setting: then `Cc1c[nH]c2ccccc12`, with “inactive”; and `CCC(C)(C)C(=O)O`, with “inactive”; and `Cc1cccc(C)c1NC(=O)c1cc(S(N)(=O)=O)c(Cl)cc1O`, with “inactive”. Take `CCCCCCOC(=O)CCCCC`: the Potency result was “inactive”. `O=C(O)CCC(=O)OC[C@@H](NC(=O)C(Cl)Cl)[C@H](O)c1ccc([N+](=O)[O-])cc1`: the Potency result is “inactive”. Consider `CC(C)(O)CCc1ccccc1`, for which the Potency entry is “inactive”.

`O[C@@H](CNC[C@H](O)[C@H]1CCc2cc(F)ccc2O1)[C@@H]1CCc2cc(F)ccc2O1`: the Potency was 21.1 µM (active). Still for that read-out and setting: then `COc1cc(NCc2ccc3nc(N)nc(N)c3c2C)cc(OC)c1OC`, with 0.15 µM (active); and `Cc1cc(CCCOc2c(C)cc(-c3noc(C(F)(F)F)n3)cc2C)on1`, with “inactive”; and `COc1ccc(N)c([N+](=O)[O-])c1`, with “inactive”. Still for that read-out and setting: then `CCN(CC)C(=O)/C(C#N)=C/c1cc(O)c(O)c([N+](=O)[O-])c1`, with “inactive”; and `c1ccc(CNc2ncnc3c2ncn3C2CCCCO2)cc1` (stereo not given), with “inactive”; and `CCC1CCC(CCC(=O)O)C1` (stereo not given), with “inactive”.

With `CC(C)(C)C1(CCc2ccc(Cl)cc2)CO1` (stereo not given), the Potency result was “inactive”.

Turning to `CCC(Cl)CC(Cl)C(Cl)C(Cl)C(Cl)C(C)Cl` (stereo not given), the activity change, negative = cytotoxicity is -2.44% [at 13.2 µM] (inactive). For the molecule `CC1CCC(C(C)CS)CC1S` (stereo not given), the Potency result is “inactive”. `COc1cc(OC)c2ccc(=O)oc2c1`: the Potency entry is “inactive”.

`O=C1NC(=O)c2cccc3cccc1c23`: the Potency entry was “inactive”. The same measure, in the same setting: the result for `OCC(CO)n1cnc(-c2ccc(F)cc2)c1-c1ccnc(Oc2ccccc2)n1` reads “inactive”.

For `COC1CCC=CO1` (stereo not given), the Potency result is “inactive”. For `CC(C)N=C=NC(C)C`, the Potency result is “inactive”. Same read-out and setting: then `N[C@@H](Cc1cc(I)c(O)c(I)c1)C(=O)O`, with “inactive”; and `CCCCCCCC(=O)OCCCCCC`, with “inactive”; and `O=c1[nH]c2cc(C(F)(F)F)c(N3CCOCC3)cc2n(CP(=O)(O)O)c1=O`, with “inactive”. Take `CC(=O)OCC(=O)[C@@]1(OC(C)=O)[C@@H](C)C[C@H]2[C@@H]3C[C@H](F)C4=CC(=O)C=C[C@]4(C)[C@@]3(F)[C@@H](O)C[C@@]21C`: the Potency entry is “inactive”. Still for that read-out and setting: the result for `CCCCCC` reads “inactive”.
